Screening results: PubChem, The Scripps Research Institute Molecular Screening Center
FBW7 act – FBW7 E3 ligase activators, primary screen, biochemical, AlphaScreen, human; F-box/WD repeat-containing protein 7 (Homo sapiens), Q969H0; AlphaScreen FBW7–phospho-cyclin E peptide binding, activator screen; normalized activity (activation), % at 26.1 µM; 650,000 compounds, 0.13% hits; AID 1259310, 2017; in the data active means normalized activity above about 1.9%;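 further: purified mutant Fbw7 with reduced substrate affinity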
MITF primary – MITF inhibitors, primary screen, biochemical, AlphaScreen, human; Microphthalmia-associated transcription factor (Homo sapiens), O75030; AlphaScreen MITF homodimerization, bead proximity signal; inhibition, % at 2.6 µM; 650,000 compounds, 0.91% hits; AID 1259374, 2018; in the data active means inhibition above about 50%
Target sequence (O75030 whole entry, looked up): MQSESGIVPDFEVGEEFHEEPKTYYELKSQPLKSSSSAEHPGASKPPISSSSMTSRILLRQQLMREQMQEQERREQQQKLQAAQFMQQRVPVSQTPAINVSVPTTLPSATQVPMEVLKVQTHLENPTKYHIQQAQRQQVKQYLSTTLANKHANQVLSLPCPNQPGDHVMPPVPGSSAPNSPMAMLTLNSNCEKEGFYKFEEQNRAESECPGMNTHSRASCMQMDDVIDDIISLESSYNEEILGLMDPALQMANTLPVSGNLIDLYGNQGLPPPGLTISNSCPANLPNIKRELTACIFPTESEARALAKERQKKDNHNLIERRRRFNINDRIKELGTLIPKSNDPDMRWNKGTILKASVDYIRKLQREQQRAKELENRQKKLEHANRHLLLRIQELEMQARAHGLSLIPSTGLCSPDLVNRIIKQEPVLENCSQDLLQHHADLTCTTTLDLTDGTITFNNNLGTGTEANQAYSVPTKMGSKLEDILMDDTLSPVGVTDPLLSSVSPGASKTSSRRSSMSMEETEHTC
TEAD-YAP block – TEAD-YAP interaction inhibition, primary screen, TEAD-YAP interaction inhibitor project, luminescence, HEK-TIYL cells | TEAD-Gal4/YAP UAS-luciferase luminescence | inhibition, % at 9.12 µM | 640,000 compounds, 1.4% hits; in the data active means inhibition above about 32%
GPR151 activ – activators of human GPR151, primary screen, cell-based, PathHunter beta-arrestin, luminescence; activation, % at 11.2 µM; PathHunter beta-arrestin GPR151 cells; 650,000 compounds, 1% hits; in the data active means activation above about 4.9%
MITF inh conf – MITF inhibitors, retest of hits, confirmation, biochemical, AlphaScreen, triplicate; shares compounds with MITF primary; AlphaScreen MITF homodimerization, biotin/His-MITF beads; inhibition, % at 2.6 µM; 4,700 compounds, 16% hits; AID 1259372, 2018;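 active means inhibition above a cutoff derived from the DMSO control wells, cut at about 28% in these data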;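 further: inhibitors lower the bead chemiluminescence by keeping MITF from dimerizing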
AS interf DR – AlphaScreen optical interference compounds, dose response, counter-screen, biochemical, HTS; AlphaScreen optical interference counterscreen, cell-free; 480 compounds, 6% hits; shares compounds with MITF primary; IC50, µM; call rule not given here
AS interf ctr – AlphaScreen optical interference compounds, counter-screen for MITF inhibitor project, biochemical, triplicate. LysRS AlphaScreen counterscreen, signal interference. 4,700 compounds, 7.6% hits. inhibition, % at 2.6 µM. shares compounds with MITF primary;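 active means inhibition above a cutoff derived from the DMSO control wells, cut at about 30% in these data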
Large screens that a line does not name were inactive (follow-up assays come after a bar, where shown). Most compounds without a hit are left out; they make up all but 3.4% or so of the library.

NC(=O)c1c(NC(=O)C2CC2c2ccccc2)sc2c1CCCC2 (stereo not given)	none
CC(=O)Nc1ccc(NC(=O)Cc2ccc(Br)cc2)cc1	MITF primary 58 | MITF inh conf inactive | AS interf ctr inactive
CCOC(=O)N1CCN(Cc2ccc(O)c3ncccc23)CC1	MITF primary 71 | MITF inh conf 50 | AS interf ctr 97
CCc1ccc(CN2CCN(S(C)(=O)=O)CC2)cc1	none
COc1cccc(CNC(=O)Nc2c(F)cc(-c3cn[nH]c3)cc2F)c1	none
O=C(NCc1ccc(F)cc1)C1CC(=O)N(c2ccc(F)cc2)C1 (stereo not given)	MITF primary 73 | MITF inh conf inactive | AS interf ctr inactive
COc1ccc(C(=O)Nc2cc(C(=O)N(C)Cc3ccccc3)ccc2N2CC3CC(C2)c2cccc(=O)n2C3)cc1 (stereo not given)	MITF primary 87 | MITF inh conf inactive | AS interf ctr inactive
CCCS(=O)(=O)N1CCN(Cc2ccc(OC)c(OC)c2OC)CC1	MITF primary 52 | MITF inh conf inactive | AS interf ctr inactive
COc1ccc(CN2CCN(C3CCCCC3)CC2)cc1OCc1ccccc1	MITF primary 62 | MITF inh conf inactive | AS interf ctr inactive
CC(C)n1cnc2c(Nc3ccccc3)nc(Nc3cnccn3)nc21	none
COc1cccc(CN2CCN(Cc3cccc(Oc4ccccc4)c3)CC2)c1OC	MITF primary 74 | MITF inh conf inactive | AS interf ctr inactive
Oc1ccc(CCNc2nc(N3CCN(c4ccccn4)CC3)nc3c2ncn3-c2ccccc2)cc1	none
CC(C(=O)N(C)Cc1ccccc1)N1CCN(C/C=C/c2ccccc2)CC1 (stereo not given)	MITF primary 59 | MITF inh conf inactive | AS interf ctr inactive
CCCCCCCCCCCCCCCC(=O)OC[C@H](O)[C@H]1OC(=O)C(=O)C1O (stereo not given in full)	MITF primary 81 | MITF inh conf 42 | AS interf DR inactive | AS interf ctr inactive
O=C(O)c1ccc(-c2nc3ccccc3s2)s1	none
Clc1ccccc1-c1ccc(OCCN2CCOCC2)nc1	none
O=C(COc1ccccc1)Nc1ccc(NC(=O)c2cccs2)cc1	MITF primary 51 | MITF inh conf inactive | AS interf ctr inactive
CN(C)CC(C)(C)CNC(=O)C1CCN(Cc2cccc(Br)c2)CC1	MITF primary 57.5 | MITF inh conf inactive | AS interf ctr inactive
Cc1cc(OCCN(C)C)ccc1[N+](=O)[O-]	none
CC1CCc2c(sc(NC(=O)c3ccc([N+](=O)[O-])cc3[N+](=O)[O-])c2C#N)C1 (stereo not given)	none
O=C(CSCc1ccc(Cl)cc1)N/N=C/c1ccc(F)cc1	none
C[C@H]1NC(=O)[C@H]2CN(Cc3ccccc3Cl)CCN2C1=O	none
CCOc1ccc(CN2CCN(Cc3cccc([N+](=O)[O-])c3)CC2)cc1	MITF primary 60 | MITF inh conf inactive | AS interf ctr inactive
N#Cc1c(-c2cccc(Br)c2)cc(-c2ccccc2)nc1N	none
NC(=O)C1CCN(S(=O)(=O)c2ccc(F)cc2F)CC1	none
COc1ccccc1NC(=O)C1OC2OC(C)(C)OC2C2OC(C)(C)OC12 (stereo not given)	none
O=C1c2ccccc2-c2onc3c(N4CCOCC4)cc(NCCO)c1c23	none
ClC1(Cl)CC1CNc1ncnc2sc3c(c12)CCC3 (stereo not given)	MITF primary 60 | MITF inh conf inactive | AS interf ctr inactive
COC(=O)c1ccc2nc(C)cc(Nc3cccc(C(C)=O)c3)c2c1	none
CCOc1ccc(C(CN)c2c[nH]c3ccccc23)cc1OC (stereo not given)	none
Nc1cc2c3c(cc(N)cc3c1)C(=O)N(O)C2=O	MITF primary 106 | MITF inh conf 111 | AS interf ctr 94
CC1CCCCN1C(=O)COc1ccc(S(=O)(=O)N2CCCC2)cc1[N+](=O)[O-] (stereo not given)	none
C=C(C)CSc1nc2sc3c(c2c(=O)n1CC(=C)C)CCC(C(C)(C)C)C3 (stereo not given)	none
